Compounds with a hit are over-represented: about 2.6% of the library has one in this group of screens.
PABP FP inh: PABP poly(A) RNA binding inhibitors, primary screen, biochemical, fluorescence polarization, uHTS | AID 2014, 2009 | 290,000 tested, 1% active | calls only at 35 µM | Polyadenylate-binding protein 1 (Homo sapiens), P11940;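 note: calls also rest on retests at 20 µM and on dose response follow-up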
eIF4H FP inh: human eIF4H binding inhibitors, primary screen, translation initiation inhibitor project, biochemical, uHTS, fluorescence polarization; 290,000 tested, 0.94% active; eIF4H fluorescence polarization binding assay; AID 2012, 2009; inhibition, % at 35 µM; Eukaryotic translation initiation factor 4H (Homo sapiens), Q15056;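 note: calls also rest on retests at 20 µM and on dose response follow-up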
A3A deaminase: APOBEC3A ssDNA deaminase inhibitors, primary screen, selectivity assay for APOBEC3G inhibitor project, biochemical, FAM/TAMRA oligo cleavage fluorescence; DNA dC->dU-editing enzyme APOBEC-3A (Homo sapiens), P31941; recombinant A3A, FAM/TAMRA ssDNA deamination fluorescence; inhibition, % at 20 µM; 330,000 tested, 0.41% active; AID 493011, 2011;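 active = at least 40% inhibition at 20 µM here, with at most 30% in a related deaminase screen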
MLLE-PAM2 inh: inhibitors of PABP1 MLLE–PAM2 peptide binding, primary screen, biochemical, fluorescence polarization, FITC-PAM2, GST-MLLE; inhibition, % at 20 µM; 360,000 tested, 0.36% active; Polyadenylate-binding protein 1 (Homo sapiens), P11940; AID 588489, 2011; in the data active = inhibition above about 35%, passing the limit was not always enough
A3G deaminase: APOBEC3G DNA deaminase inhibitors, primary screen, biochemical, fluorescence, single-stranded DNA substrate, uHTS; inhibition, % at 20 µM; recombinant A3G, ssDNA deamination FAM/TAMRA fluorescence; DNA dC->dU-editing enzyme APOBEC-3G (Homo sapiens), Q9HC16; 330,000 tested, 0.28% active;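 active = inhibition of at least 40% at 20 µM, with no more than 30% in the related APOBEC3A deaminase screen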
PHOSPHO1 inh: PubChem AID 1565. inhibition, % at 13.3 µM. Phosphoethanolamine/phosphocholine phosphatase (Homo sapiens), Q8TCT1. recombinant PHOSPHO1, absorbance phosphatase assay. 290,000 tested, 1.1% active; in the data active = inhibition above about 60%
Target sequence (Q8TCT1 whole entry, looked up): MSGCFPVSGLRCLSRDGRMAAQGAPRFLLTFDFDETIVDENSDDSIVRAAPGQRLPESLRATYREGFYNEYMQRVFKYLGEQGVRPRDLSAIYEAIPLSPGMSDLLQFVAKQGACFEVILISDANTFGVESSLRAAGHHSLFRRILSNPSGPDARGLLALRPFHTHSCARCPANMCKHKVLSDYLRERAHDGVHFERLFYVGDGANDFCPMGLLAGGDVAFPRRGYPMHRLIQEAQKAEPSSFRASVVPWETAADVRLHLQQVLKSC
Of the large screens only hits and unclear results are named; the others gave an inactive call. Unless noted, the rule behind the calls is not given here.

CCOC(=O)N1CCN(C(=O)C(=O)N/N=C/c2ccc(OC)cc2OC)CC1	none
CCCn1c(C)cc(C(=O)COc2ccc(S(=O)(=O)N(CC)CC)cc2[N+](=O)[O-])c1C	none
O=C(Nc1ccccc1)N1CCCC1c1cccs1 (stereo unspecified)	none
O=C1OC(c2cccs2)=N/C1=C\c1ccc(-c2ccccc2Cl)o1	none (no result: A3A deaminase, A3G deaminase)
C=CCNc1nc2c3ccccc3n(C(C)=O)c2s1	PHOSPHO1 inh 70
COc1ccc(N2CSC3=C(C#N)C(c4ccc(OC)c(OC)c4)CC(=O)N3C2)c(OC)c1 (stereo unspecified)	none
O=C(NCCOc1cccc2cccnc12)c1cccs1	PABP FP inh active, eIF4H FP inh active
COc1ccccc1OCC(=O)NNC(=O)c1ccc2c(=O)n3c(nc2c1)CCC3	none
CCOC(=O)CC(=O)CSc1nc(-c2cccnc2)cc(C)c1C#N	PABP FP inh inconclusive, eIF4H FP inh inconclusive
Cc1cccc(N2CCN(C(=O)Cc3cn(C)c4ccccc34)CC2)c1C	PABP FP inh active, eIF4H FP inh 112
CCC1(C)NC(=O)N(CC(=O)Nc2cc(C)on2)C1=O (stereo unspecified)	none (no result: PABP FP inh, eIF4H FP inh, PHOSPHO1 inh)
CCCn1c(/C=C/c2ccccc2)nc2ccccc21	none
CN1CCC(N(CCc2ccccc2)C(=O)CCC(=O)O)CC1	none
Cc1cc(C)n2nc(C(=O)NCC(=O)Nc3ccc(F)c(F)c3)nc2n1	none (no result: PABP FP inh, eIF4H FP inh, PHOSPHO1 inh)
CC(=O)Nc1ccc(-c2cn3ccsc3n2)cc1	none
Fc1ccc(NC(=S)N2CCCC2)cc1	none (no result: PABP FP inh, eIF4H FP inh, PHOSPHO1 inh)
Cc1csc(NC(=O)CS(=O)(=O)c2ccccc2)n1	PABP FP inh active, eIF4H FP inh 83
COc1cc2ccc(NC(C)=O)cc2cc1OC	none (no result: PABP FP inh, eIF4H FP inh, A3A deaminase, A3G deaminase, PHOSPHO1 inh)
O=C(C1CCCCC1)N1CCc2[nH]c3ccc(F)cc3c2C1	none
COc1ccc(N=C2S/C(=C\c3ccc(N4CCOCC4)o3)C(=O)N2CCc2c[nH]c3ccccc23)cc1	none
COc1ccc(C(=O)NC(=S)NCc2cccnc2)cc1[N+](=O)[O-]	MLLE-PAM2 inh 38.0
Cc1cc(C(=O)CSc2nnc(-c3ccco3)o2)c(C)n1Cc1ccco1	PABP FP inh active, eIF4H FP inh 65
Cc1ccc(-n2cc(CNCCN3CCOC3=O)c(-c3cccc(C)c3)n2)cc1	none
CSC1=N/C(=C\c2ccc(Br)o2)C(=O)S1	PABP FP inh active, eIF4H FP inh 57.3
NC(=O)CSc1nnnn1-c1ccccc1Cl	none
CCOc1ccccc1NC(=O)c1ccc2c(=O)n3c(nc2c1)CCCCC3	PHOSPHO1 inh 75.1
Cc1nc(CSc2nsc(/C=C/N(C)C)c2C#N)cs1	eIF4H FP inh inconclusive (no result: A3A deaminase, A3G deaminase)
O=C1NC(=O)[C@@H]2C3c4ccccc4C=CN3[C@H](C(=O)c3cccs3)[C@H]12 (stereo partly specified)	PABP FP inh active, eIF4H FP inh 126 (no result: MLLE-PAM2 inh)
Cc1ccc(C)c(NS(=O)(=O)c2ccc(-c3ccc(=O)[nH]n3)o2)c1	PHOSPHO1 inh 65
Oc1c(C(c2ccco2)N2CCN(C(c3ccccc3)c3ccccc3)CC2)sc2ncnn12 (stereo unspecified)	PHOSPHO1 inh 88
O=C(CCSc1ccccc1)NC1CCCCCC1	PABP FP inh active
CC(C)C[C@@H](CNCC(=O)[C@H](CC(C)C)NC(=O)c1[nH]cnc1C(=O)N[C@H](CN)CC(C)C)NC(=O)c1nc[nH]c1C(=O)N[C@@H](CC(=O)O)C(=O)O	none (no result: PABP FP inh, eIF4H FP inh, A3A deaminase, A3G deaminase, PHOSPHO1 inh)
CCOc1ccc(OCCC(=O)N2CCc3cc(OC)c(OC)cc3C2)cc1	none
COc1ccc(C(C)=O)cc1CSc1nc2cc(Cl)ccc2o1	PABP FP inh active, eIF4H FP inh 65
COc1ccc(NC(=O)NS(=O)(=O)c2ccc(C)cc2)cn1	PABP FP inh inconclusive, eIF4H FP inh inconclusive (no result: A3A deaminase, A3G deaminase)
CC(Cc1ccccc1)N1CCCC1=O (stereo unspecified)	none (no result: PABP FP inh, eIF4H FP inh, A3A deaminase, A3G deaminase, PHOSPHO1 inh)
COc1ccc(C(=O)Nc2ccc(N3CCN(C(C)=O)CC3)cc2)cc1[N+](=O)[O-]	PABP FP inh active, eIF4H FP inh active (no result: MLLE-PAM2 inh)
COc1ccccc1NC(=O)N1CCc2[nH]c3ccc(F)cc3c2C1	PABP FP inh active, eIF4H FP inh 101.8
O=C(N/N=C/c1ccco1)c1cc(-c2ccc(Br)s2)[nH]n1	none
COc1ccc2nc(SCC(=O)Nc3ccccc3OC)[nH]c2c1	none
COC(=O)C1=C(C)NC(=O)/C1=C\c1cc(C)n(-c2cc(C)cc(C)c2)c1C	PABP FP inh active, eIF4H FP inh 82.8
O=C(CSCc1ccc(Cl)cc1)NCc1ccc2c(c1)OCO2	none
CC(=O)Nc1cc(-c2nn(C)c(=O)c3ccccc23)ccc1N1CCOCC1	PABP FP inh active, eIF4H FP inh inconclusive
O=C(N/C(=C\c1ccc(Br)cc1)C(=O)N1CCOCC1)c1ccccc1Cl	none
Clc1ccc(/C=N/Nc2nn[nH]n2)cc1	none
COc1cccc(C2=NOC(C(=O)Nc3cc(C)on3)C2)c1OC (stereo unspecified)	none
COCCN1C=C2C(=O)C(C)(OC(=O)c3cccs3)C(=O)C=C2C=C1CCCC(=O)OC (stereo unspecified)	none
O=C1c2ccccc2C(=O)c2c1oc(C(F)(F)F)c2C(=O)c1ccccc1	PHOSPHO1 inh 106
Cc1ccc(-n2cc(C(C)(C)C)[nH]c2=S)cc1	PHOSPHO1 inh 93
c1cncc(COC2CCCN(Cc3nc(-c4cccs4)no3)C2)c1 (stereo unspecified)	none
CC1=NN(c2ccc(C(=O)OC(C)C)cc2)C(=O)/C1=C\C=C\c1ccco1	none
O=C(O)c1cc(-c2ccc(/C=C3\NC(=O)N(c4ccc(Cl)cc4)C3=O)o2)ccc1Cl	PABP FP inh active, eIF4H FP inh 85
NS(=O)(=O)c1ccc(NC(=O)C2C3C=CC(C3)C2C(=O)O)cc1 (stereo unspecified)	PHOSPHO1 inh 60
COC(=O)C(=CC(=CN(C)C)C=C(C(=O)OC)C(=O)OC)C(=O)OC	none
CC1(C)CC(=O)C/C(=N\NC(=O)Cc2ccccc2)C1	PABP FP inh active, eIF4H FP inh active
COc1cc(C2Nc3cccc4cccc(c34)N2)ccc1OC(C)=O	PABP FP inh active, eIF4H FP inh 105
c1ccc(CCn2nnnc2CN2CCCc3ccccc32)cc1	PABP FP inh inconclusive, eIF4H FP inh inconclusive, PHOSPHO1 inh 64
Cc1ccc(CC(=O)N2CCN(C(=O)C3CCCO3)CC2)cc1 (stereo unspecified)	none
O=C(O)c1ccccc1-c1ccc(/C=c2\sc3nc4cc(Br)cnc4n3c2=O)o1	PABP FP inh active, eIF4H FP inh 77, PHOSPHO1 inh 62

High-throughput results from PubChem.
